Laboratory results as given in PubChem BioAssay AID1533 (PCMD, 2009).
About 45 (0.03%) of roughly 160,000 compounds were called active. Cut-off read from the data, not from the text of the source: active = inhibition mostly above about 34% (no sharp cut-off); inconclusive = no clear call, values can overlap the other calls; inactive = mostly below about 22%. Only a selection was taken, and actives are over-represented in it overall.

Molecular target: dTDP-4-dehydrorhamnose reductase (Mycobacterium tuberculosis (strain ATCC 25618 / H37Rv)) + dTDP-4-dehydrorhamnose 3,5-epimerase (Mycobacterium tuberculosis (strain ATCC 25618 / H37Rv)) (UniProt P9WH09+P9WH11)
Test: M. tuberculosis RmlC/RmlD coupled enzyme inhibitors, primary screen, biochemical, compound mixtures, 384-well, from 1536-well plates (AID 1533)
Conditions: RmlC+RmlD coupled enzyme assay, percent inhibition, primary screen in compound mixtures, stronger effect = higher value

dTDP-4-dehydrorhamnose reductase (Mycobacterium tuberculosis (strain ATCC 25618 / H37Rv)) + dTDP-4-dehydrorhamnose 3,5-epimerase (Mycobacterium tuberculosis (strain ATCC 25618 / H37Rv)), sequence (P9WH09 whole entry, looked up): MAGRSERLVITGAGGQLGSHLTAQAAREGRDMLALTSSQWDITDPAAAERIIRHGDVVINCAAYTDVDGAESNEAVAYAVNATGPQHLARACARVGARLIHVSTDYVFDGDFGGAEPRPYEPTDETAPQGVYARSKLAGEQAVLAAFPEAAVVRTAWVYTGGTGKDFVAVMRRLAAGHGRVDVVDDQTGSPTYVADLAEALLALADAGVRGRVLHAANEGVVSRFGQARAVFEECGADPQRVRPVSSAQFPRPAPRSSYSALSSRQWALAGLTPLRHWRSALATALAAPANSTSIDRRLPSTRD
dTDP-4-dehydrorhamnose reductase (Mycobacterium tuberculosis (strain ATCC 25618 / H37Rv)) + dTDP-4-dehydrorhamnose 3,5-epimerase (Mycobacterium tuberculosis (strain ATCC 25618 / H37Rv)), sequence (P9WH11 whole entry, looked up): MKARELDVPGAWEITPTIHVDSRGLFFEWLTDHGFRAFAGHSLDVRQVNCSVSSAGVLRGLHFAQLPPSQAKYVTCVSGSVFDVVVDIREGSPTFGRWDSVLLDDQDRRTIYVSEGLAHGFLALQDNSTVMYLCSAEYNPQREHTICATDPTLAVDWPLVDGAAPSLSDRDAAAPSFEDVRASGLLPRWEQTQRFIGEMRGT

Structure (SMILES)	inhibition (at 3.6 µM)	inhibition (measured here: mean retest inhibition, at 5.5 µM) [%]
O=C(C[n+]1ccc2c(c1)nnn2-c1ccccc1)c1ccc(Cl)cc1	-3.04% (inactive)	
COc1ccccc1P(=O)(c1ccccc1)c1ccccc1NC(C)=O (stereo unspecified)	40.9% (inactive)	-18.2
COc1ccc(NS(=O)(=O)c2ccc(N3CCOCC3)c(NC(=O)c3ccccc3Br)c2)cc1	-4.87% (inactive)	
O=S(=O)(c1ccccc1)N1CN(Cc2ccc(F)cc2)c2nc3ccccc3nc21	-11.9% (inactive)	
Cc1ccc(/C=C/C(=O)O)cc1S(=O)(=O)N1CCC(Cc2ccccc2)CC1	-14% (inactive)	
CN1CCc2nc(SC(C(=O)O)c3ccccc3)c(C#N)c(-c3cccs3)c2C1 (stereo unspecified)	-14.8% (inactive)	
Clc1ccc2nc(-c3ccccc3)nc(C(Cl)Cl)c2c1	0.32% (inactive)	
Cc1c(NC(=O)CN2C(=O)C(=O)N(Cc3ccccc3)C2=O)c(=O)n(-c2ccccc2)n1C	7.63% (inactive)	
CC(=O)NC(CC(=O)Nc1nccs1)c1ccccc1 (stereo unspecified)	3.67% (inactive)	
CC1C(=O)NC(=O)C1c1ccccc1 (stereo unspecified)	11.3% (inactive)	
CCC1=NN2C(=N)/C(=C/c3cc(C)n(-c4ccccc4)c3C)C(=O)N=C2S1	-9.8% (inactive)	
Cc1cccn2c(CNCC(C)Oc3cccnc3)c(C(=O)N3CCOCC3)nc12 (stereo unspecified)	7.78% (inactive)	
Cc1ccc(NC(=O)NC2CCCCC2)cc1S(=O)(=O)N1CCOCC1	-9.91% (inactive)	
C/C(CCc1ccccc1)=N\NC(=O)c1ccc(CN2CCOCC2)cc1	6.96% (inactive)	
CCN1C(=O)/C(=c2\s/c(=C3\Sc4ccccc4N3C)c(=O)n2C)N(C)C1=S	-7.72% (inactive)	
O=[N+]([O-])C(=c1ccc2c(c1)N1C3=C(CCCC3)CC3CCCCC31N=2)[N+](=O)[O-] (stereo unspecified)	-9.85% (inactive)	
O=S(=O)(NC(=S)Nc1ccccc1)c1ccc(F)cc1	-3.25% (inactive)	
S=c1[nH]nc(Nc2ccccc2)s1	-6.55% (inactive)	
COc1ccc(Nc2cc(=O)n(-c3ccccc3)c3c2c(=O)n(C)c(=O)n3C)cc1	13.6% (inactive)	
Cn1nc(C(F)(F)F)c(-c2ccc(F)cc2)c1NC(=O)CSCC(=O)O	10% (inactive)	
CCc1cccc(CC)c1NC(=S)Nc1ccc2cn[nH]c2c1	-7.83% (inactive)	
COC(=O)c1ccccc1N=Nc1c(C)[nH][nH]c1=O	-10.6% (inactive)	
Cc1ccc(SCc2c(C(=O)N/N=C/C3CC=CCC3)nnn2-c2nonc2N)cc1 (stereo unspecified)	9.89% (inactive)	

Structure (SMILES)	inhibition (at 3.6 µM)	inhibition (measured here: mean retest inhibition, at 5.5 µM) [%]
O=C(O)CCc1nc2cc(Cl)ccc2n(Cc2ccccc2)c1=O	-4.14% (inactive)	
COc1ccc(N(Cc2ccccc2)S(=O)(=O)c2cccc(C(=O)O)c2)cc1	1.87% (inactive)	
CC(C)N(C(=O)CSc1nc(COc2ccccc2)nc2ccccc12)C(C)C	-5.31% (inactive)	
CN(c1ccccc1)S(=O)(=O)c1cc(C(=O)OCC(=O)N2CCN(C(=O)c3ccco3)CC2)ccc1Cl	3.76% (inactive)	
CCOc1ccc(NS(=O)(=O)c2cc(C)c(C)cc2C)cc1	-11.4% (inactive)	
Cc1c(Cc2ccccc2)c(=O)oc2cc(OCC(N)=O)ccc12	-14.1% (inactive)	
COc1ccc(CCN2C(=O)N(c3ccc(OC)cc3)C(=O)C2CC(=O)Nc2ccc(OC)cc2)cc1 (stereo unspecified)	-9.07% (inactive)	
CC(C)OCCCNC(=O)c1ccc(C2SCC(=O)N2Cc2ccco2)cc1 (stereo unspecified)	1.23% (inactive)	
CCn1c(CSCc2c(Cl)cccc2Cl)n[nH]c1=S	-0.03% (inactive)	
Cc1ccc(NC(=O)c2ccc(S(=O)(=O)NCC3CCCO3)cc2)cc1C (stereo unspecified)	0.36% (inactive)	
O=C1C2C3C=CC(C3)C2C(=O)N1c1ccc(S(=O)(=O)Nc2nccs2)cc1 (stereo unspecified)	-2.55% (inactive)	
CN(c1ccc(OCC(=O)NC2=NCCS2)cc1)S(=O)(=O)c1ccc(F)cc1	9.17% (inactive)	
CC(=O)NC(=S)Nc1ccc(NC(=O)c2cccnc2)cc1	2.81% (inactive)	
O=C(COc1cc(Cl)c(Cl)cc1Cl)NCCc1ccccn1	6.74% (inactive)	
COc1ccc([N+](=O)[O-])cc1N(CC(O)CN(CC(C)C)CC(C)C)S(=O)(=O)c1ccc(C)cc1 (stereo unspecified)	2.56% (inactive)	
O=C(Nc1ccccc1)Nc1ccc(C(F)(F)F)cn1	-12.1% (inactive)	
CN(C)c1ccc(NC(=O)CSc2n[nH]c(-c3ccco3)n2)cc1	-3.13% (inactive)	
OCC(O)CN(c1ccccc1)c1ccccc1 (stereo unspecified)	15.9% (inactive)	
CCCCc1nnc(NC(=O)CSc2nc(N)cc(=O)[nH]2)s1	-1.44% (inactive)	
NC(=O)c1ccc(NC(=O)COC(=O)c2ccc([N+](=O)[O-])cc2)cc1	11.7% (inactive)	
COC(=O)c1sc(SC)c(S(=O)(=O)C(C)C)c1N/N=C(\C#N)S(=O)(=O)c1ccccn1	26.5% (inactive)	
C/C(=N\NC(=S)NCc1ccccc1)C1CCCCC1	5.23% (inactive)	
